# Compound activity: PubChem, National Center for Advancing Translational Sciences (NCATS)
# AMA1-RON2 inh – qHTS for Inhibitors of AMA1-RON; Towards Development of Antimalarial Drug Lead: Primary Screen; Plasmodium falciparum AMA1 (3D7) - RON2 peptide interaction; AlphaScreen AMA1-biotinylated RON2 peptide binding; Potency, µM (top dose mostly 58.2 µM), for inactives: at the highest dose activity change, negative = inhibition, most hits filed as inhibitors; hit rate 0.2% among 360,000; AID 720542, 2013; active = well fitted inhibition curve with a large enough effect; inconclusive = small, poorly fitted or top-dose-only effect; inactive = no such curve, though single readings can be large or run the other way;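 note: potency is the fitted concentration of half-maximal effect; 0% = vehicle wells and -100% = peptide control; nearly all actives have a fitted effect of over 45% in size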
#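 AMA1 (3D7) with his tag at 25 nM final met compounds first, then biotinylated RON2 peptide at 25 nM; detection used donor plus acceptor beads, 10 µg/mL apiece, read by AlphaScreen after 30 min at room temperature.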
# SARS PLpro yeast-1 – qHTS of Yeast-based Assay for SARS-CoV PLP. S. cerevisiae expressing SARS-CoV PLpro, growth rescue. Potency, µM (doses to about 32.9 µM), without a hit: at the highest dose activity, positive = growth rescue, actives largely listed as activators. hit rate 0.19% among 330,000. AID 485353, 2010; note: potency is the fitted concentration of half-maximal effect; 0% is about no effect; nearly all actives have a fitted effect of over 55% in size
# NS1 function inh – qHTS Assay for Inhibitors of Influenza NS1 Protein Function. Potency, µM (top dose mostly 46.1 µM), for the others: at the highest dose activity, positive = more growth. hit rate 0.4% among 270,000. AID 2326, 2010; note: potency is the fitted concentration of half-maximal effect; actives are rising curves; nearly all actives have a fitted effect of over 50% in size
#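 A cell-based growth assay was used: compounds that relieve NS1-induced slow growth of budding yeast raise OD600. Assay medium was yeast nitrogen base with ammonium sulphate and -URA supplement, pH 6.0, with 2% galactose.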
# SARS PLpro yeast-2 – qHTS of Yeast-based Assay for SARS-CoV PLP: Hit Validation; shares compounds with SARS PLpro yeast-1; AID 652038, 2013; hit rate 19% among 1,000; yeast expressing SARS-CoV PLpro, growth phenotype rescue; calls only; call rule not given here
# Numbers without * were called inactive; i = inactive; u = inconclusive; x = not tested or not shown; + = active, no number; [ ] = dose if it differs, or a comment. An excerpt weighted towards active compounds, which were near 0.65% of everything screened. Unless noted, calls come from the whole dose curve.
SMILES,AMA1-RON2 inh,SARS PLpro yeast-1,NS1 function inh,SARS PLpro yeast-2
CCOc1cc(N2CCOCC2)c(OCC)cc1NC(=O)COC(=O)c1ccc(Cl)nc1,11.4%,2.3%,x,x
CC1(c2nnnn2Cc2ccccc2)CCC(=O)N1Cc1ccc(F)cc1 (configuration not stated),2.6%,x,x,x
Cc1ccccc1-c1nnc(SCC(=O)NC2CCS(=O)(=O)C2)n1C (configuration not stated),-2.4%,-5.0%,x,x
C(=C\c1ccccc1)/CNn1cnnc1,7.9%,u,10.6%,i
COc1ccc([C@H]2CC(=O)C[C@@H](CCn3cc(C)nn3)O2)cc1,5.3%,x,x,x
Cc1c(C(=O)Nc2c(F)cc(F)cc2Br)sc2ncn(CC(=O)N3CCCC3)c(=O)c12,13.2%,4.9%,-6.8%,x
Cc1cccc(OCc2nnc(SCC(=O)Nc3ccc(N4CCOCC4)cc3)o2)c1,5.3%,0.2%,3.4%,x
CCC1CCCCN1S(=O)(=O)c1ccc(C(=O)Nc2nnc(-c3cccs3)o2)cc1 (configuration not stated),116.8%,11.2µM*,-97.0%,+
CCCC(C)NC(=S)NC(=O)c1cc(S(=O)(=O)N2CCOCC2)ccc1C (configuration not stated),12.6%[11.6 µM],0.1%,6.7%,x
Cc1cc(O)c(C=Nc2ccc(N3CCOCC3)cc2)c(C)c1Cl,-2.1%,-1.0%,2.7%,x
Cc1ccc(-n2c(C)cc(/C=N/NC(N)=S)c2C)cc1,9.0%,11.2µM*,3.6%,+
C=CCCC(=O)N1CCC(n2nccc2NC(=O)c2ccccc2C)CC1,-1.3%,5.5%,1.4%,x
COc1ccccc1C(=O)NCC(=O)OC(C)C(=O)NC(=O)NC1CCCCC1 (configuration not stated),-5.6%,u,2.5%,i
Cc1ccc(O)c(N=NC2=C(O)CC(C)(C)CC2=O)c1,-25.1%,17.8µM*,-21.5%,+
O=[N+]([O-])c1cccc(-c2ccc(/C=N/NC(=S)Nc3ccccc3)o2)c1,-6.1%,u,15.5%,+
OCC1OC(c2ccc(O)cc2O)C(O)C1O (configuration not stated),8.3%,x,x,x
Cc1ccc(SC(C)C(=O)Nc2c(C)n(C)n(-c3ccccc3)c2=O)cc1 (configuration not stated),3.4%,u,0.4%,+
COc1cc2nc(CN3C(=O)c4ccccc4C3=O)oc(=O)c2cc1OC,-1.4%,22.4µM*,-13.7%,i
O=S1(=O)N=C(N/N=C/c2ccccn2)c2ccccc21,-14.5%,22.4µM*,1.2%,+
O=C(N/N=C/c1cc(Cl)ccc1O)c1ccc(Br)cc1,-14.2%,u,-16.3%,i
Cc1ccc(SCCC(=O)Nc2c(C)n(C)n(-c3ccccc3)c2=O)cc1,8.0%,u,2.4%,i
Cc1noc(C)c1CSc1ccccc1C(=O)N(C)CC(=O)Nc1cccc(F)c1,46.5%,3.4%,x,x
Cc1cccc(NC(=O)Nc2ccc3c(c2)CCC3)c1,-0.9%,-9.1%,1.6%,x
COC(=O)c1cc(C(=O)NNC(=O)c2ccc3c(c2)OCO3)cc([N+](=O)[O-])c1,64.5%,8.3%,x,x
Cc1ccc(S(=O)(=O)N(C)C[C@H]2Oc3ccc(NC(=O)Nc4c(C)noc4C)cc3CC(=O)N([C@@H](C)CO)C[C@@H]2C)cc1,8.2%,-6.3%,x,x
SMILES,AMA1-RON2 inh,SARS PLpro yeast-1,NS1 function inh,SARS PLpro yeast-2
CCCN1C(=O)SC(CC(=O)Nc2ccccc2C)C1=O (configuration not stated),7.1%,u,-28.8%,i
CCOc1ccccc1N(C)C(=O)c1cn(C)c(=O)c2ccccc12,20.2%,-0.9%,2.0%,x
COc1cc2c(cc1OC)C1O[C@](CCCCN3C(=O)c4ccccc4C3=O)(C2)Oc2cc(C)n(Cc3ccccc3)c(=O)c21,x,0.5%[6.58 µM],14.1%,x
O=C(N/N=C/c1c(O)ccc2ccccc12)c1ccc[n+](CCO)c1,u,0.891µM*,-29.6%,i
COc1cccc(-c2cc(CNC(=O)[C@H]3O[C@@H](n4ccc(N)nc4=O)[C@H](O)[C@@H]3O)no2)c1,-2.2%,x,x,x
COC(=O)c1sccc1NC(=O)CC1C(=O)NCCN1C(=O)c1ccc(F)cc1 (configuration not stated),-4.3%,0.6%,1.3%,x
CCOC(=O)C(C)/C(C)=N\Nc1ccc([N+](=O)[O-])cc1[N+](=O)[O-] (configuration not stated),u,-0.8%,x,x
O=C(N/N=C/c1c(O)ccc2ccccc12)c1cccnc1,37.1%,-8.6%,-80.7%,x
Cc1cc(C)n2c(SCC(=O)Nc3ccccc3)nnc2n1,7.4%,2.3%,5.3%,x
COc1cccc(CNc2ccc(S(N)(=O)=O)cc2)c1OC,3.2%,u,0.3%,i
O=C(COc1ccc2c(c1)oc(=O)c1ccccc12)N[C@@H](Cc1ccccc1)C(=O)O,-0.1%,8.9%,16.2%,x
CCOc1ccccc1-c1c2cc(O)c(=O)cc-2oc2cc(O)c(O)cc12,u,11.2µM*,u,+
N#Cc1ccc(Oc2ccc(-c3cnc4ccccc4n3)cc2)cc1C#N,13.9%,2µM*,9.8%,+
CC1CCCC(NCC(=O)Nc2ccc(C(N)=O)cc2)C1C (configuration not stated),11.6%,-1.3%,x,x
COc1ccccc1NC(=S)NNC(=O)c1nn(C)c(C)c1Br,58.2%,15.8µM*,-14.0%,i
COc1ccc(N(C(C)C(=O)NN=C2CCCC2)S(C)(=O)=O)cc1 (configuration not stated),7.5%,11.2µM*,x,i
Cc1ccc2[nH]c(=O)c(C3C(C#N)=C(N)Oc4c3ccc3cccnc43)cc2c1 (configuration not stated),-11.4%,12.6µM*,-59.4%,+
C/C(CC(=O)Nc1ccccc1C#N)=N\NC(=O)c1ccncc1,84.3%,-5.6%,1.6%,x
Cc1ccc2[nH]c(=S)cc(C)c2c1,28.7%,22.4µM*,-8.0%,+
COc1ccccc1-n1cc(C(=O)NCC(=O)NCc2ccc(F)cc2)c2ccccc2c1=O,-1.9%,-8.0%,x,x
CC(C)(C)c1ccc(S(=O)(=O)NC(Cc2ccccc2)C(=O)O)cc1 (configuration not stated),-3.3%,4.0%,2.0%,x
NC(=O)C1CCN(C2=C(NS(=O)(=O)c3ccc(Cl)cc3)C(=O)c3ccccc3C2=O)CC1,u,0.2%,-1.3%,x
Cc1c(NC(=O)C(C)Sc2ccccc2)c(=O)n(-c2ccccc2)n1C (configuration not stated),13.3%,-6.8%,-0.5%,x
Cc1c(C(=O)N2CCN(S(=O)(=O)c3ccc(F)cc3)CC2)oc2ccccc12,1.0%,u,x,i
Cc1cc(Br)cc(Cl)c1OC(=O)c1ccncc1,8.9%,-4.7%,-47.4%,x
O=C(N/N=C/c1c(O)n(CCc2ccccc2)c(=O)[nH]c1=O)c1ccccc1O,64.9%,2.24µM*,-7.4%,u
O=C(CSc1nnc(Cn2c(=O)sc3ccccc32)n1-c1ccccc1)N1CCCC1,-4.0%,u,-1.0%,i
COc1cc(/C=C/C(=O)O)ccc1OS(=O)(=O)c1cc(Br)ccc1C,0.0%,10µM*,x,i
COc1ccc(Cn2c(-c3ccc(OC)cc3)n[nH]c2=S)cc1,91.9%,6.6%,8.4%,x
Cc1ccc([N+](=O)[O-])cc1S(=O)(=O)Nc1cccc(-c2ccc(N3CCCC3)nn2)c1,-23.5%,11.2µM*,x,i
